The values that follow come from PubChem BioAssay (NCI).

This is part of a sample that, as a whole, favours compounds with a hit. Of some 83,000 tested, about 20% had one in any assay.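 For each line, cells grew in 96-well plates with the test compound present at a single concentration for 48 hours.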 A number with no mark means an inactive call. Active and inactive are the calls of the source. The calls were made as follows: active = growth percent below 10; inactive = the rest.

Test systems include SR leukemia; RPMI-8226 leukemia; OVCAR-8 ovarian; OVCAR-5 ovarian; OVCAR-4 ovarian; SK-OV-3 ovarian; IGROV1 ovarian; OVCAR-3 ovarian; HS 578T breast; NCI/ADR-RES ovarian; T-47D breast; BT-549 breast; MDA-MB-435 melanoma; SW-620 colon; MCF7 breast; HCT-116 colon; HCC-2998 colon; KM12 colon.
What all share (assay): NCI-60 one-dose screen, 48 h (100 = growth as untreated, 0 = no growth, -100 = all killed)
Holding throughout (conditions): 10 µM unless noted

Regarding `CC/C=C\C[C@H](F)C/C=C1/C(=O)C=C[C@@H]1C/C=C\CCCC(=O)OC`, the growth with SR leukemia was -25.8% (active); with RPMI-8226 leukemia it was -10.4% (active); in the experiment on OVCAR-8 ovarian, -15.4% (active); in the experiment on OVCAR-5 ovarian, 68.2%; in the experiment on OVCAR-4 ovarian it was 24.2%; in the experiment with SK-OV-3 ovarian, 50.3%. Further, the growth in the experiment on IGROV1 ovarian is 10.6%; in the experiment with OVCAR-3 ovarian, -13.2% (active); with HS 578T breast it was 45.2%; in the experiment with NCI/ADR-RES ovarian it was 14.2%; with T-47D breast, 4.66% (active); in the experiment with BT-549 breast, -2.64% (active). Further, the growth is 0.0777% (active) in the experiment on MDA-MB-435 melanoma; 14.3% with SW-620 colon; 11.6% in the experiment with MCF7 breast; -54.6% (active) with HCT-116 colon; 9.38% (active) with HCC-2998 colon; -27.7% (active) with KM12 colon.

For `COc1cnc2c(c1)C(=O)c1c-2n(CCCBr)c(=O)c2cc([N+](=O)[O-])ccc12`, the growth with SR leukemia was 7.47% (active); in the experiment with RPMI-8226 leukemia, -12.9% (active); in the experiment on OVCAR-8 ovarian it was 2.09% (active); in the experiment on OVCAR-5 ovarian it was 5.53% (active); in the experiment with OVCAR-4 ovarian, 5.15% (active); in the experiment with SK-OV-3 ovarian, 8.4% (active). Besides, the growth in the experiment with IGROV1 ovarian was 2.21% (active); in the experiment with OVCAR-3 ovarian, -44.1% (active); in the experiment with HS 578T breast, 36.9%; in the experiment on NCI/ADR-RES ovarian it was 11.6%; in the experiment on T-47D breast, 2.87% (active); in the experiment with BT-549 breast, 25.5%. The growth was 11.4% with MDA-MB-435 melanoma; 12.1% with SW-620 colon; 1.77% (active) with MCF7 breast; -24.8% (active) with HCT-116 colon; 13.7% with HCC-2998 colon; 1.44% (active) in the experiment on KM12 colon.

In the case of `COc1ccc(C(=O)COc2ccc(/C=C3\Oc4ccc(Cl)cc4C3=O)cc2)cc1`, the growth with SR leukemia was -22.4% (active); in the experiment with RPMI-8226 leukemia it was 181%; in the experiment on OVCAR-8 ovarian, 76.6%; with OVCAR-5 ovarian it was 103%; with OVCAR-4 ovarian it was 86.3%; in the experiment on SK-OV-3 ovarian it was 98.7%. The growth in the experiment with IGROV1 ovarian was 32.9%; in the experiment with OVCAR-3 ovarian, 113%; in the experiment with HS 578T breast it was 91.8%; with NCI/ADR-RES ovarian it was 88.6%; with T-47D breast, 78.2%; in the experiment on BT-549 breast, 98.1%. The growth in the experiment with MDA-MB-435 melanoma was 106%; in the experiment with SW-620 colon it was 83.6%; in the experiment on MCF7 breast, 47.1%; with HCT-116 colon, 23.6%; in the experiment on HCC-2998 colon it was 111%; in the experiment on KM12 colon it was 98.8%.

As for `Cc1ccc(N)cc1F`, the growth was 121% in the experiment with SR leukemia; 121% in the experiment with RPMI-8226 leukemia; 96.4% in the experiment on OVCAR-8 ovarian; 109% in the experiment with OVCAR-5 ovarian; 113% in the experiment with OVCAR-4 ovarian; 102% in the experiment with SK-OV-3 ovarian. Besides, the growth is 104% in the experiment on IGROV1 ovarian; 102% in the experiment on OVCAR-3 ovarian; 86.4% with HS 578T breast; 94.2% in the experiment on NCI/ADR-RES ovarian; 184% in the experiment on T-47D breast; 116% with BT-549 breast. In addition, the growth was 100% in the experiment on MDA-MB-435 melanoma; 107% with SW-620 colon; 94.2% in the experiment with MCF7 breast; 86.8% with HCT-116 colon; 106% with HCC-2998 colon; 99.7% in the experiment on KM12 colon.

For `O=C(Nc1ccc(Oc2ccc(F)cc2)c(Cl)c1)c1cccnc1`, the growth was 75.1% in the experiment on SR leukemia; 87.3% in the experiment with RPMI-8226 leukemia; 98.6% with OVCAR-8 ovarian; 99.9% in the experiment on OVCAR-5 ovarian; 85.2% in the experiment on OVCAR-4 ovarian; 110% in the experiment with SK-OV-3 ovarian. In addition, the growth is 95.4% in the experiment with IGROV1 ovarian; 85.8% in the experiment on OVCAR-3 ovarian; 91.5% in the experiment on HS 578T breast; 85.1% in the experiment on NCI/ADR-RES ovarian; 70.6% in the experiment on T-47D breast; 92.5% in the experiment on BT-549 breast. Further, the growth in the experiment on MDA-MB-435 melanoma is 41.5%; in the experiment with SW-620 colon it was 92.7%; with MCF7 breast it was 76.7%; with HCT-116 colon, 88.2%; in the experiment on HCC-2998 colon, 91.2%; with KM12 colon it was 76.4%.

As for `COc1ccc(/C=C/C(=O)c2c(O)c(C)c(O)c3c2OC2=CC(O)=C(C(C)=O)C(=O)[C@]23C)cc1`, the growth in the experiment with SR leukemia is -17.6% (active); in the experiment with RPMI-8226 leukemia it was -28.9% (active); with OVCAR-8 ovarian it was -14.9% (active); in the experiment with OVCAR-5 ovarian it was 7.96% (active); with OVCAR-4 ovarian it was 12.1%; with SK-OV-3 ovarian it was -24.9% (active). The growth in the experiment on IGROV1 ovarian is -8.12% (active); in the experiment with OVCAR-3 ovarian, -20.5% (active); with HS 578T breast it was -9.2% (active); with NCI/ADR-RES ovarian it was -13.5% (active); in the experiment on T-47D breast, -17.1% (active); in the experiment with BT-549 breast, -19.9% (active). Besides, the growth with MDA-MB-435 melanoma is -66.9% (active); in the experiment on SW-620 colon, 6.73% (active); in the experiment with MCF7 breast, -2.88% (active); with HCT-116 colon, -8.41% (active); with HCC-2998 colon, -30.2% (active).

Take `CN1CCN(Cc2ccc(NC(=O)c3[nH]ncc3Nc3ncnc4[nH]ccc34)cc2)CC1`: the growth in the experiment with SR leukemia is -17% (active); in the experiment on RPMI-8226 leukemia, -10.4% (active); in the experiment with OVCAR-8 ovarian it was 6.62% (active); with OVCAR-5 ovarian, 11.6%; with OVCAR-4 ovarian, -21.7% (active); in the experiment on SK-OV-3 ovarian, 18.5%. Besides, the growth in the experiment with IGROV1 ovarian is 16.4%; with OVCAR-3 ovarian, -57.6% (active); in the experiment on HS 578T breast it was -3.22% (active); in the experiment with NCI/ADR-RES ovarian, 71.2%; with T-47D breast, 21.7%; in the experiment with BT-549 breast, -76.2% (active). Moreover, the growth with MDA-MB-435 melanoma was 8.18% (active); with SW-620 colon, 5.63% (active); in the experiment on MCF7 breast, 9.25% (active); in the experiment on HCT-116 colon, 2.81% (active); in the experiment with HCC-2998 colon, -14.2% (active); in the experiment on KM12 colon it was 3.42% (active).

`C#Cc1nc2ccccc2c(=O)[nH]1`: the growth was 2.53% (active) in the experiment with SR leukemia; -22.2% (active) with RPMI-8226 leukemia; -31.3% (active) with OVCAR-8 ovarian; -44.7% (active) with OVCAR-5 ovarian; -74.4% (active) in the experiment with OVCAR-4 ovarian; 49.6% in the experiment with SK-OV-3 ovarian. Further, the growth is -66.2% (active) in the experiment with IGROV1 ovarian; -82.3% (active) in the experiment on OVCAR-3 ovarian; -4.79% (active) in the experiment on HS 578T breast; -2.94% (active) in the experiment on NCI/ADR-RES ovarian; -30.6% (active) in the experiment on T-47D breast; -61.2% (active) in the experiment on BT-549 breast. Also, the growth was -58.2% (active) with MDA-MB-435 melanoma; -63.7% (active) with SW-620 colon; -25% (active) in the experiment on MCF7 breast; -64.2% (active) with HCT-116 colon; -41.1% (active) in the experiment with HCC-2998 colon.
